Among all 47,000 compounds or so, about 2,000 (4.3%) were called active. Cut-off read from the data, not from the text of the source: active = inhibition above about 30%; inactive = the rest. Many of the other results were omitted from the sample, so actives are more common in it than they were.

The target of the test is Ubiquitin carboxyl-terminal hydrolase 8 (Homo sapiens) (UniProt P40818). Nature of the test: blocks human USP8 ubiquitin-rhodamine cleavage (AID 1645853). Particulars: purified USP8, Ub-rhodamine cleavage fluorescence, 30 min; at 20 µM; hits give high values.
Chain of Ubiquitin carboxyl-terminal hydrolase 8 (Homo sapiens) (P40818 whole entry, looked up): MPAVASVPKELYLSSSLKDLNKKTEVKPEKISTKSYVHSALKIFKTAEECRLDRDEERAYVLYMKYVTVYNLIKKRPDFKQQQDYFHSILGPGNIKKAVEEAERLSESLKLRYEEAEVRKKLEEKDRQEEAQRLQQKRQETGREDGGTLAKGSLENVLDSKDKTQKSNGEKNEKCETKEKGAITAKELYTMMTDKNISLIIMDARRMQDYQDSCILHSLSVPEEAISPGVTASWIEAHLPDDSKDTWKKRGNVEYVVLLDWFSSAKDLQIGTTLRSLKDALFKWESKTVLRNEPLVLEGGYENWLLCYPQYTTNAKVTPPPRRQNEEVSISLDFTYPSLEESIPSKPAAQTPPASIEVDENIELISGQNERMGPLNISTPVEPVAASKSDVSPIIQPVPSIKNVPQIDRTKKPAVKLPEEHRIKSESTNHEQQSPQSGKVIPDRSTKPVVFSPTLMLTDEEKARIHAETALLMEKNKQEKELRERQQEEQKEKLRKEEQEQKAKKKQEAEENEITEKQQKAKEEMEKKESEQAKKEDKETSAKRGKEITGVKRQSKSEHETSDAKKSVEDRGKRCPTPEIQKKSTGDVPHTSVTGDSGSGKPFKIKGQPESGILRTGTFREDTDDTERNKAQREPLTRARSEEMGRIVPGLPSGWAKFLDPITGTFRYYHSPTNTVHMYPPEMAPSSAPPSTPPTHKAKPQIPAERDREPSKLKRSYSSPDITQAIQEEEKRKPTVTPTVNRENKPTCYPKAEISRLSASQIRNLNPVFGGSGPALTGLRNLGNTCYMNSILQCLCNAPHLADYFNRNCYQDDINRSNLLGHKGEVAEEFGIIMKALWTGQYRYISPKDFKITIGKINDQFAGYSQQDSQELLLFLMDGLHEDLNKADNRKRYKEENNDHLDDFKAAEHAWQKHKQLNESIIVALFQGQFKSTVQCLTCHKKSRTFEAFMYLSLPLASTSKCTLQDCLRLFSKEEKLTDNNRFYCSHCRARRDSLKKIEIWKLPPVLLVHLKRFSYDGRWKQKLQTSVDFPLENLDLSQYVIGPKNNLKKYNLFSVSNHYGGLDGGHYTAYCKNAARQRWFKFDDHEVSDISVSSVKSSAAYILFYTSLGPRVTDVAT
For the molecule `O=C(NCc1ccco1)c1ccc2c(=O)nc3c(-c4ccc(F)cc4)n[nH]n3c2c1`, the inhibition (commonly the drop in the measured response relative to a control, in per cent) was -4.4% (inactive).

For the molecule `Cn1c(=O)c(N2CCC(C(=O)NCc3ccc(F)cc3)CC2)nc2cccnc21`, the inhibition was 7.77% (inactive).

As for `O=C(CSc1nnc(-c2ccncc2)o1)Nc1cccc(Cl)c1`, the inhibition was 4.92% (inactive).

Consider `O=C(NCCc1ccccc1)N1CCC(n2c(=O)[nH]c3cncnc32)C1` (centres undefined), for which the inhibition is 5.93% (inactive).

On to `Cc1c(C)n(-c2cccnc2)c2ncn3nc(-c4ccccn4)nc3c12`, for which the inhibition was -3.69% (inactive).

On to `COCCn1c(=O)[nH]c2cc(C(=O)NCc3ccc(Cl)cc3)ccc2c1=O`, for which the inhibition was -1.21% (inactive).

With `COC(=O)C1CCN(C(=O)CC[C@H]2CNC(=O)[C@@H]3[C@@H](CCN3Cc3ccc(C)cc3)N2C)CC1`, the inhibition was 35.8% (active).

With `Cc1nc(-n2[nH]c(C)c(CC(=O)N3CCOCC3)c2=O)sc1C`, the inhibition is 8.41% (inactive).

On to `Cn1c(=O)c(-c2ccc(C(=O)NCc3ccc(F)cc3F)cc2)nc2cccnc21`, for which the inhibition was 15.4% (inactive).

Consider `O=S1(=O)c2ccccc2C(Oc2ccccc2)CN1CCO` (centres undefined), for which the inhibition is -13.4% (inactive).

Regarding `CSc1cccc(NC(=O)COc2ccc(C(=O)c3ccccc3)cc2)c1`, the inhibition is -0.948% (inactive).

For `O=C(NCCc1cccnc1)c1ccn(-c2ccc3ccccn23)n1`, the inhibition is -25.8% (inactive).

Take `CC(=O)N[C@@]12CN(C)CC[C@@H]1[C@@H](c1ccccc1)N(CC(=O)Nc1cc(F)ccc1C)C2`: the inhibition is -5.94% (inactive).

`CCOc1ccc2c(c1)c(=O)c(C(=O)c1ccccc1)cn2CC(=O)Nc1ccc(OC)cc1`: the inhibition is 93.8% (active).

As for `CC(C)(C)c1ccc(Cn2nnc3c(=O)[nH]c(C4CCN(S(=O)(=O)c5ccc6c(c5)OCCO6)CC4)nc32)cc1`, the inhibition is 7.01% (inactive).

Consider `CCc1ccc(NC(=O)CSc2nc(-c3ccccc3F)nc3cc(=O)[nH]n23)cc1`, for which the inhibition is -16% (inactive).

For `Cc1cccc(N2CCN(S(=O)(=O)c3c[nH]c(-c4nnc(C)o4)c3)CC2C)c1` (centres undefined), the inhibition was 12.2% (inactive).

With `Cn1nc(C2CCN(Cc3ccc4c(c3)CC(C)(C)O4)CC2)c2nccnc21`, the inhibition is -31% (inactive).

With `O=C(NCc1ccccc1)c1nc[nH]c1C(=O)NCc1cccc(C(F)(F)F)c1`, the inhibition is -114% (inactive).

On to `C[C@@H]1CCCCCCCCC[C@@H](OC(=O)CCC(=O)O)C(=O)/C=C/C(=O)O1`, for which the inhibition is -0.995% (inactive).

Consider `COc1cccc(CNC(=O)N2CCN(Cc3ccc4nccnc4c3)CC2)c1`, for which the inhibition was -8.24% (inactive).

As to `O=C(c1cnccn1)N1CC(C(=O)N2CCCC2)C1`, the inhibition is 0.517% (inactive).

As to `CC(=O)c1ccc(NC(=O)c2cccc(-c3nc(-c4ccccc4)no3)c2)cc1`, the inhibition is 8.62% (inactive).

`CCN(C)C(=O)c1cc(-c2ccn(-c3ccccc3)n2)n2ccccc12`: the inhibition is -39.1% (inactive).

In the case of `Cc1nc(-c2cccc(NC(=O)C3CCN(c4ccccc4)C3=O)c2)no1` (centres undefined), the inhibition was 27.7% (inactive).

With `COc1ccc(NC(=O)CSc2cn(CC(=O)N3CCCC3)c3ccccc23)cc1`, the inhibition was -38.7% (inactive).

Turning to `Cc1ccc(CSc2nnc(/C=C/c3ccccc3)o2)cc1`, the inhibition is -1.95% (inactive).

As to `O=C(NC(c1ccccc1)C1CC1)c1ccc2c(c1)S(=O)(=O)Nc1ncnn1-2` (centres undefined), the inhibition was -8.33% (inactive).

As to `COc1ccc(-c2noc(C3(c4ccccc4)CCOCC3)n2)cc1`, the inhibition was 19.2% (inactive).

For the molecule `Cc1ccc(NC(=O)Cc2sc(Nc3ccc(C)cc3)nc2O)cc1`, the inhibition is 35.4% (active).

For the molecule `O=c1c2c(ncn2C2CCCC2)n(Cc2ccccc2)c(=O)n1Cc1ccccc1`, the inhibition is 1.24% (inactive).

Regarding `Cc1ccc(F)cc1NC(=O)c1cnc(-c2ccccc2)nc1-c1ccncc1`, the inhibition was 12.2% (inactive).

`O=C(CN1CCN(CC(=O)Nc2ccc3c(c2)OCO3)CC1)Nc1ccc(F)cc1`: the inhibition was 38.1% (active).

Regarding `O=C(Cc1ccccc1)Nc1ccc(-c2nc3cnccc3o2)c(O)c1`, the inhibition was 74.3% (active).

Take `COc1ccc(-c2ccc3nc(N4CCC(C(N)=O)CC4)sc3n2)cc1`: the inhibition is -18.5% (inactive).

For `COc1ccc(CN2Cc3ccccc3OC3(CCC(CO)CC3)C2)c(F)c1` (centres undefined), the inhibition is -66.5% (inactive).

As to `Cn1c(=O)c2c(ncn2Cc2nnc(-c3ccccc3)o2)n(C)c1=O`, the inhibition is 64.8% (active).

In the case of `COc1ccc(C2CC(=O)c3cnc(NCc4ccco4)nc3C2)c(OC)c1` (centres undefined), the inhibition is -0.335% (inactive).

For the molecule `Cc1ccc(S(=O)(=O)N(CC(=O)NC(C)c2ccccc2)Cc2ccccc2F)cc1` (centres undefined), the inhibition is 5.32% (inactive).

Turning to `Cc1ccc(-n2cc(-c3noc(C(=O)Nc4ccc(F)cc4C)n3)nn2)cc1`, the inhibition is 99% (active).

In the case of `CNC1C(OC2C(OC3C(O)C(O)C(OC(N)=O)C(O)C3N=C(N)N)OC(C)C2(O)CO)OC(CO)C(O)C1O` (centres undefined), the inhibition is 0.384% (inactive).

Consider `O=C(NCCc1c[nH]c2ccccc12)c1cc2cc(Cl)ccc2o1`, for which the inhibition was 16.2% (inactive).

Turning to `Nn1c(SCC(=O)Nc2ccccc2F)nnc1-c1n[nH]c2c1CCC2`, the inhibition was 7.87% (inactive).

In the case of `Nc1ccc(C(=O)OCC(=O)NC2CCCc3ccccc32)cc1[N+](=O)[O-]` (centres undefined), the inhibition was 50.4% (active).

Regarding `CCCNc1nc(Nc2ccc(OC)cc2)c2cnn(C)c2n1`, the inhibition is -0.418% (inactive).

As to `CCCCN(c1ccccc1)S(=O)(=O)c1cccc(C(=O)OCC(=O)NCc2ccc3c(c2)OCO3)c1`, the inhibition is 22.8% (inactive).

As to `N=C(N)C1CN(Cc2ccccc2)C(=O)NC1=O` (centres undefined), the inhibition is -100% (inactive).

With `C[C@H](NC(=O)c1ccc2c(c1)OCO2)c1nc2cc(-c3ccc(F)cc3)ncn2n1`, the inhibition is 18% (inactive).

`O=C(NCCc1ccccc1)c1ccc2c(=O)n(Cc3ccco3)c(=O)n(Cc3cccc([N+](=O)[O-])c3)c2c1`: the inhibition is 83.9% (active).

`COc1ccccc1CNC(=O)c1ccc(Cl)c(S(=O)(=O)N2CCCC2)c1`: the inhibition was -5.09% (inactive).

Take `CCOc1ccc(NC(=O)Cn2cc(C(=O)c3ccc(Cl)cc3)c(=O)c3cc(OC)ccc32)cc1`: the inhibition was -4.68% (inactive).

Turning to `O=C(CCc1csc(NC(=O)c2ccc(=O)[nH]c2)n1)NCCc1c[nH]c2ccccc12`, the inhibition was 62.3% (active).

Consider `COCCN1C(=O)Cc2c(C)nc(C3(C)CCCN(c4ccnc(C)n4)C3)nc21` (centres undefined), for which the inhibition was 30.4% (active).

As to `Cn1cc2nc(SCC(=O)NCc3ccc(Cl)cc3)n(CC3CC3)c(=O)c2n1`, the inhibition was 38.7% (active).

On to `CCN1C(=O)c2ccccc2C(=O)[C@@]2(C)CN(C(=O)c3ccccc3)C[C@@H]12`, for which the inhibition was 15.6% (inactive).

In the case of `Cc1ccc(Nc2nc(NCC(=O)Nc3cc(C)ccc3C)nc(Nc3ccc(C)cc3)n2)cc1`, the inhibition is 38% (active).

`O=C(Nc1ccc2cn[nH]c2c1)c1cnn(-c2ccccc2)n1`: the inhibition was 59.1% (active).

Take `COc1ccccc1CNC(=O)c1ccccc1N1C(=O)[C@@H]2Cc3c([nH]c4ccccc34)C(C)N2C1=O` (some centres undefined): the inhibition was -25.4% (inactive).

Turning to `Cc1ccc(N2C(=O)CN(S(C)(=O)=O)CC2(C)C(=O)NC2CCCCC2)c(C)c1` (centres undefined), the inhibition was 15.1% (inactive).

For the molecule `c1cnc(Nc2cnc(C3CCCN(Cc4cnc[nH]4)C3)cn2)cn1` (centres undefined), the inhibition was -10.5% (inactive).

With `CC1CCN(c2nc(F)c3c(c2F)S(=O)(=O)CCN3Cc2cccnc2)CC1`, the inhibition is 85.2% (active).

Consider `CCCc1noc(-c2ccc(-n3ncc(C(=O)N4CCOCC4)c3C)nc2)n1`, for which the inhibition was 0.113% (inactive).

For the molecule `CCOc1ccc(CNS(=O)(=O)c2cccc(-c3noc(C)n3)c2)cc1OC`, the inhibition was -8.47% (inactive).

As to `Cn1cc(-c2nc(C(=O)Nc3ccc(F)cc3)cs2)c2cccnc21`, the inhibition was 30.4% (active).

In the case of `Cc1ccc(-c2nn(-c3ccccc3)cc2CNCc2cccnc2)cc1`, the inhibition is -268% (inactive).

As for `Cc1cc(-c2nnc(SCC(=O)Nc3ccc(Br)c(C)c3)n2N)n[nH]1`, the inhibition was 31% (active).

For the molecule `O=C(Nc1cccnc1)[C@H]1C[C@@H]2CN(S(=O)(=O)C3CC3)C[C@H]1O2`, the inhibition is -14% (inactive).

With `CCS(=O)(=O)Nc1cc(S(=O)(=O)Nc2cc(Cl)ccc2Cl)ccc1N1CCOCC1`, the inhibition was 2.1% (inactive).

As to `Cc1ccc(NC(=O)Cn2cccc(S(=O)(=O)N3CCCCCC3)c2=O)c(C)c1`, the inhibition is -3.12% (inactive).

Take `Cc1cc(C)nc(-n2nc(C)c(C#N)c2NC(=O)c2cccc(Cl)c2)n1`: the inhibition was 2.08% (inactive).

`O=C(C1Cc2ccccc2CN1S(=O)(=O)c1ccc2c(c1)OCCO2)N1CCCC1` (centres undefined): the inhibition was 1.43% (inactive).

As to `O=C(c1ccccc1)c1ccc(NC2CCCc3ccccc32)c([N+](=O)[O-])c1` (centres undefined), the inhibition was -7.98% (inactive).

Take `COc1ccc(-c2c(C)noc2C)cc1S(=O)(=O)NC1CCCC1`: the inhibition is -9.12% (inactive).

For the molecule `CC1(C)CC(=O)c2ccc(OCC(=O)Nc3ccccc3)cc2O1`, the inhibition is 5.38% (inactive).

As to `CC(C)NC(=O)c1cccc(-n2cnnn2)c1`, the inhibition is -259% (inactive).

On to `COc1ccccc1CNC(=O)c1ccc(-n2nc(C)c3c2CCCC3=O)cc1`, for which the inhibition was 1.29% (inactive).

Take `CC1(C)[C@H](Cc2cc(-c3ccccc3)on2)C[C@@H]1NC(=O)C1CC1`: the inhibition was -0.801% (inactive).

Take `COC(=O)c1ccc(C2Oc3ccccc3CN2c2ccccc2Cl)cc1` (centres undefined): the inhibition is 22% (inactive).

Take `N#Cc1ccccc1Cn1c(=O)n(CCCC(=O)NCc2ccc(F)cc2)c(=O)c2ccccc21`: the inhibition is 15.6% (inactive).

`COc1cc(NC(=O)CSc2nc3ccncc3[nH]2)cc(OC)c1`: the inhibition was 1.79% (inactive).

For `Cc1cccc(NC(=O)c2csc(-c3cn(C)c4ncccc34)n2)c1`, the inhibition was 6.69% (inactive).

For the molecule `C#CCOc1ccc2ccccc2c1CN1CCc2ccccc2C1`, the inhibition is 41.1% (active).

As to `CCn1c(-c2ccccc2)c(C(=O)COC(=O)C(NC(=O)c2ccccc2)C(C)C)c2ccccc21` (centres undefined), the inhibition was 13.1% (inactive).

Regarding `CN1CCN(c2ncc(NC(=O)c3ccc(C(F)(F)F)cc3)cn2)CC1`, the inhibition was -15.2% (inactive).

For the molecule `Cc1noc(-c2cccn(Cc3cc(F)ccc3F)c2=O)n1`, the inhibition was 2.57% (inactive).

In the case of `COc1cccc(CNC(=O)c2cc3c(=O)n(C)ccc3n2C)c1`, the inhibition was -1.58% (inactive).

Take `Oc1cccc2nc3c(O)cccc3nc12`: the inhibition was 94.4% (active).

In the case of `Cc1ccc(Cn2cc(-c3noc(-c4ccccn4)n3)nn2)cc1`, the inhibition is -56.3% (inactive).

Take `COc1ccc(OCC(=O)Nc2noc(-c3ccccc3)n2)cc1`: the inhibition is 15.1% (inactive).

The values are drawn from PubChem BioAssay AID1645853 (Buhrlage Lab, Dana-Farber Cancer Institute and Novartis …, 2021).
